The text below walks through data of paper PMC7862700, “An all-to-all approach to the identification of sequence-specific readers for epigenetic DNA modifications on cytosine”.

Common to all, as to assay: DAPPL (digital affinity profiling via proximity ligation, sequencing); 10 mM Tris-HCl pH 7.5, 50 mM NaCl, 1 mM DTT, 4% glycerol, room temperature, 30 min; GST-TFs on glutathione beads, 16-mer random dsDNA library, 0.1% formaldehyde crosslink after washing; high values mean tight binding
What all share (settings): protein: recombinant; tags: N-terminal GST; dsDNA, one strand shown

For assay [1], the target named is T1, FLI1 (Homo sapiens, UniProt Q01543 1-452).
T1 sequence: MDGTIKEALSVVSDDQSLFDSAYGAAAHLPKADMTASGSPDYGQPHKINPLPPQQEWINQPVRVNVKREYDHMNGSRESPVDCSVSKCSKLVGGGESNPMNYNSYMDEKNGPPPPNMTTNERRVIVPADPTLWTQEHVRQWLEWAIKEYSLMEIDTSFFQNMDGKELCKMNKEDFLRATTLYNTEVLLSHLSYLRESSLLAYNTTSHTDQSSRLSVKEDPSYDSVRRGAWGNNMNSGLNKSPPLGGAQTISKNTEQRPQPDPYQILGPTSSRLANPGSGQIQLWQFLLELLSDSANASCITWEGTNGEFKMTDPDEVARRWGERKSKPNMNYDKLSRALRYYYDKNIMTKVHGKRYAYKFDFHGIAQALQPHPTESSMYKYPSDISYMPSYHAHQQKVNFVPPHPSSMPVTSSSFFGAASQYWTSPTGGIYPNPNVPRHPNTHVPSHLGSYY
The method, boiled down:
(§1)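 Human transcription factors were made in yeast as GST fusions, captured on glutathione beads and barcoded with DNA. With a tag-only sample included, the pool was incubated with 200 nmole of a random double-stranded 16-mer DNA library in Tris/NaCl/DTT/glycerol buffer at room temperature for 30 min, then crosslinked with 0.1% formaldehyde after washing, ligated by proximity, amplified and sequenced. For binding signal, each hexamer's read frequency for a factor is divided by its frequency for the tag-only sample.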

For assay [2], the target named is T2, GABPA (Homo sapiens, UniProt Q06546 1-454).
T2 sequence: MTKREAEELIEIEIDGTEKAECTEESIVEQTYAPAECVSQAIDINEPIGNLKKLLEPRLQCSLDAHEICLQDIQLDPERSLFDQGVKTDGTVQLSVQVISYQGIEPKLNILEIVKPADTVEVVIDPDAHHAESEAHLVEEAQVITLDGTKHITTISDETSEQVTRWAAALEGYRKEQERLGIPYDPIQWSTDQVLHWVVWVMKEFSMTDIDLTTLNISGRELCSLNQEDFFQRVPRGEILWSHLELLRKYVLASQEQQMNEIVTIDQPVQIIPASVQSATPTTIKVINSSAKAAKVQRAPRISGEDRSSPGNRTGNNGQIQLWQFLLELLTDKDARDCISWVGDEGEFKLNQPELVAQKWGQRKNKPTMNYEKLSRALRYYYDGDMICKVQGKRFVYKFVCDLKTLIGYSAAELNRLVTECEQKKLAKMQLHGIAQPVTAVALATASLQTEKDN
The procedure, abridged: as §1

Assay [3] concerns the target T3, ERG (Homo sapiens, UniProt P11308 1-479).
T3 sequence: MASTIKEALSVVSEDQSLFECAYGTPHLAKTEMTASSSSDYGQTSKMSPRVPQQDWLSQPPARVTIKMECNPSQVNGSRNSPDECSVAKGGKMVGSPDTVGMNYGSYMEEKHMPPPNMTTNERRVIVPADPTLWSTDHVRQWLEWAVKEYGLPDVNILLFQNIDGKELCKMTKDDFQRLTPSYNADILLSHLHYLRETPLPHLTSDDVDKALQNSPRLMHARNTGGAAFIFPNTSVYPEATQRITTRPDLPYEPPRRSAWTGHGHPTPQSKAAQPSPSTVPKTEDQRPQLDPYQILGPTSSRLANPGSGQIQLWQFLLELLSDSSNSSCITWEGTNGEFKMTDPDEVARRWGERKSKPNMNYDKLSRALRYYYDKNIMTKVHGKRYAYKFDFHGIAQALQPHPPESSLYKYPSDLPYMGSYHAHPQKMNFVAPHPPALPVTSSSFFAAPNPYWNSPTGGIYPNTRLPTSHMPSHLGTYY
The method, boiled down: as §1

Assay [4] has as its target ELF1 (Homo sapiens, UniProt P32519 1-619). The procedure, abridged:
as §1

Assay [5] addresses SPIB (Homo sapiens, UniProt Q01892 1-262). The method, boiled down: as §1
For assay [6], the target named is ELF4 (Homo sapiens, UniProt Q99607 1-663). The procedure, abridged:
as §1

Assay [7] deals with T4, ELK4 (Homo sapiens, UniProt P28324-2 1-405).
T4 sequence: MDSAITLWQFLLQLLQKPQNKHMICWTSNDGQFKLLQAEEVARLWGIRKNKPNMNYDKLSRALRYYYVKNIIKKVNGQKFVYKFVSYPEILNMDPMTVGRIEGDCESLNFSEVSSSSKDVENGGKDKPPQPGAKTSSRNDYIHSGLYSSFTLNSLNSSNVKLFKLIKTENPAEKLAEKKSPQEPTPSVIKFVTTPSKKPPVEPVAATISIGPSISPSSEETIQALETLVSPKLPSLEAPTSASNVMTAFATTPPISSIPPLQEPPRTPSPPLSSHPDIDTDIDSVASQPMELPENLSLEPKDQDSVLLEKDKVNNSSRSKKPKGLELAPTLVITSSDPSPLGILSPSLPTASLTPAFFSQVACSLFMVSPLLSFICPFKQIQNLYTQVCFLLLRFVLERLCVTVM
The procedure, abridged: as §1

Assay [8] deals with T5, ETV2 (Homo sapiens, UniProt O00321 1-342).
T5 sequence: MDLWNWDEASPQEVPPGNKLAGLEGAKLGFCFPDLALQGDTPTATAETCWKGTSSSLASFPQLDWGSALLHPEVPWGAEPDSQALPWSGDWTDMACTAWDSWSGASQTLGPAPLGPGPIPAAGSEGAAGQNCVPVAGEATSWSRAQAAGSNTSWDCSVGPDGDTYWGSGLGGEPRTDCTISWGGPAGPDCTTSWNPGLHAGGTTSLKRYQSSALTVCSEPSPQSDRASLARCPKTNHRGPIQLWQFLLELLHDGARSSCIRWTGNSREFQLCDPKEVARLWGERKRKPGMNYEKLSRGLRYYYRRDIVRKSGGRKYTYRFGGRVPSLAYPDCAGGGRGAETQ
The method, boiled down:
as §1

For assay [9], the target named is T6, ELF3 (Homo sapiens, UniProt P78545 1-371).
T6 sequence: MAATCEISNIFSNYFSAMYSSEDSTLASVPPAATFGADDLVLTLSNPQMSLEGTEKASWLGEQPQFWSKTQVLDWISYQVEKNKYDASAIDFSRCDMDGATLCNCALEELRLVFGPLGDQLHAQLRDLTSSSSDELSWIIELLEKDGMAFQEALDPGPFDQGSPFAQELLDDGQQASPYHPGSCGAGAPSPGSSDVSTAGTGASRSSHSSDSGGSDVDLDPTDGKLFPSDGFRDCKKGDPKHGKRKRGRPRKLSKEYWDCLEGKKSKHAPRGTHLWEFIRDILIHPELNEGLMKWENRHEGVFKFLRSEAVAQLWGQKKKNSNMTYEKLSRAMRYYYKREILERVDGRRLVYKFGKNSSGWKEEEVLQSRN
The method, boiled down: as §1

Assay [10] has as its target ETV1 (Homo sapiens, UniProt P50549 1-477). The method, boiled down:
as §1

For assay [11], the target named is T7, ERF (Homo sapiens, UniProt P50548 1-548).
T7 sequence: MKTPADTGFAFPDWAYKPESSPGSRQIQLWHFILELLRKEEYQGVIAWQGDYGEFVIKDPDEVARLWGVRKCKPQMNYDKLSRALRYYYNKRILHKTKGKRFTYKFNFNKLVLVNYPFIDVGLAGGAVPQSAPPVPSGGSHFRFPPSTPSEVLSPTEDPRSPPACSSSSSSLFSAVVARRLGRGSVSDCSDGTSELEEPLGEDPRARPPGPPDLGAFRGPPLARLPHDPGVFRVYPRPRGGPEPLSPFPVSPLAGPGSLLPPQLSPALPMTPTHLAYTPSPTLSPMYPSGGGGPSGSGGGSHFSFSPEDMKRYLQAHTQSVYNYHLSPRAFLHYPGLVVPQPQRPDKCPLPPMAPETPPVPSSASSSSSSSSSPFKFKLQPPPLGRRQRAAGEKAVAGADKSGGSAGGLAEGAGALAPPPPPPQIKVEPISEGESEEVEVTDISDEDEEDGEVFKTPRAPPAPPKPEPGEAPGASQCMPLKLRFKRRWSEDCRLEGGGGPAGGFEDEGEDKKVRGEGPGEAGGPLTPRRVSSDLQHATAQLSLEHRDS
The method, boiled down:
as §1

Assay [12] addresses T8, ETV3L (Homo sapiens, UniProt Q6ZN32 1-361).
T8 sequence: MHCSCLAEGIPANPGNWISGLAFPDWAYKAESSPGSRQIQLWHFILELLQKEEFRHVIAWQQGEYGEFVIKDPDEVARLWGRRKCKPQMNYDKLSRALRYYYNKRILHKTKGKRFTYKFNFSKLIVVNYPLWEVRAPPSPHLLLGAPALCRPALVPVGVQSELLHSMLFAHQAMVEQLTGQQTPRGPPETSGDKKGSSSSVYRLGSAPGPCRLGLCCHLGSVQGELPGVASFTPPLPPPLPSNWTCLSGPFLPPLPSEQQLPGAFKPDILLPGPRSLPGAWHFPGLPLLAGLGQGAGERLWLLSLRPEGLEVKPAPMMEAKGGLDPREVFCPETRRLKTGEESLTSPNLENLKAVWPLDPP
The method, boiled down:
as §1

Assay [13] deals with T9, ETS2 (Homo sapiens, UniProt P15036 1-469).
T9 sequence: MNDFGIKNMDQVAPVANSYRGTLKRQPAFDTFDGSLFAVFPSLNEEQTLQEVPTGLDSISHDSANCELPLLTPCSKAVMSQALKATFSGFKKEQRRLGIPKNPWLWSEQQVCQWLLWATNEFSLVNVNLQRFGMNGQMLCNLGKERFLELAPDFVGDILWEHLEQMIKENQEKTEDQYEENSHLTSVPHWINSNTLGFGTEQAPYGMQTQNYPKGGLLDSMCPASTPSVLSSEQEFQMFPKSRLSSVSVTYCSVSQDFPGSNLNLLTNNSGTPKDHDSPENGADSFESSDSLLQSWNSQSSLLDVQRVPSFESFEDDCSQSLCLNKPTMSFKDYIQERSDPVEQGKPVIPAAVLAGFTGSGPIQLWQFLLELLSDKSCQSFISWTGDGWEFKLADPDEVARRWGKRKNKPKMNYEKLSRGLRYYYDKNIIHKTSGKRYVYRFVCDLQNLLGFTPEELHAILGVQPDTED
The procedure, abridged:
as §1

Assay [14] has as its target T10, ETV3 (Homo sapiens, UniProt P41162-2 1-143).
T10 sequence: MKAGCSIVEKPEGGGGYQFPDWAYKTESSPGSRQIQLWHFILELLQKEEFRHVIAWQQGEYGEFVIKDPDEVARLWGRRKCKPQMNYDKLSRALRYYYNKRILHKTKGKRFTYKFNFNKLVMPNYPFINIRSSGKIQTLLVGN
The procedure, abridged:
as §1

Assay [15] deals with ETV6 (Homo sapiens, UniProt P41212 1-452). The procedure, abridged: as §1
Chain of ETV6 (P41212 whole entry): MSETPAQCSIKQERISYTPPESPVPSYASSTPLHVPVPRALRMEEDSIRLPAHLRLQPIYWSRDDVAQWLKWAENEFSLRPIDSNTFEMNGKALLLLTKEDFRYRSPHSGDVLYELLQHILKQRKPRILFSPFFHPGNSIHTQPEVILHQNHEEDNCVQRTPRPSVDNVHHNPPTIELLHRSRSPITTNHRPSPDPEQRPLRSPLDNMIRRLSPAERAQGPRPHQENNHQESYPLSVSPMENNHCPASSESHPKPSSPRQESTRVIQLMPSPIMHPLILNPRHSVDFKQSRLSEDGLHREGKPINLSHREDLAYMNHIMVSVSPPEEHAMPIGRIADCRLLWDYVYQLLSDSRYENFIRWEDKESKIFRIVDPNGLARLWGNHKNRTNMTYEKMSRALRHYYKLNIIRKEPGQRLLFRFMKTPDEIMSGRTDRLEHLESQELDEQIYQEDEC

Chain of ELF1 (P32519 whole entry): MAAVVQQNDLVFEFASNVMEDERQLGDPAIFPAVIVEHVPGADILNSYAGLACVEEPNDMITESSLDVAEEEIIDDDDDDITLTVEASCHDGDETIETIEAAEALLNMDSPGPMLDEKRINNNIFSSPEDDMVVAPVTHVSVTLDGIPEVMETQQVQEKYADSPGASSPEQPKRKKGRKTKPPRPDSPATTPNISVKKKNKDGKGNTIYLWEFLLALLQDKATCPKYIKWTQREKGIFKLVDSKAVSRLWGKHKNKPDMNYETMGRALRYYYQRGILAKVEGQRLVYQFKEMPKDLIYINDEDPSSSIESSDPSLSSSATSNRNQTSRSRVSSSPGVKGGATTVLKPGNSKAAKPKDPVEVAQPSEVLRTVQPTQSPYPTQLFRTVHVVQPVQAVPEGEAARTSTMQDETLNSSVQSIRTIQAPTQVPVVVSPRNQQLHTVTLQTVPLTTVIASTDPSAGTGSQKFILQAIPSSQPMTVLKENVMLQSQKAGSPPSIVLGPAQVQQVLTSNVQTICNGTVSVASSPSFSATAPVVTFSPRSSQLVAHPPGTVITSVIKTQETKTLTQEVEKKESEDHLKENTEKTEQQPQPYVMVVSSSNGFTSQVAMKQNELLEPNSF
Chain of SPIB (Q01892 whole entry): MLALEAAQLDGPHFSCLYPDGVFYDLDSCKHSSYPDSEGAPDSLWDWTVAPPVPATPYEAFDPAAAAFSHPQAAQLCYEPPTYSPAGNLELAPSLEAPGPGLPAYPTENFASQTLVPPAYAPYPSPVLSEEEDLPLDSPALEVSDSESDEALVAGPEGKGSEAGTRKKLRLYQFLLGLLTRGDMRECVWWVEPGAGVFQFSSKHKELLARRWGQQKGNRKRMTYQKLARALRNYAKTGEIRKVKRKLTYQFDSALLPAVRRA
Chain of ETV1 (P50549 whole entry): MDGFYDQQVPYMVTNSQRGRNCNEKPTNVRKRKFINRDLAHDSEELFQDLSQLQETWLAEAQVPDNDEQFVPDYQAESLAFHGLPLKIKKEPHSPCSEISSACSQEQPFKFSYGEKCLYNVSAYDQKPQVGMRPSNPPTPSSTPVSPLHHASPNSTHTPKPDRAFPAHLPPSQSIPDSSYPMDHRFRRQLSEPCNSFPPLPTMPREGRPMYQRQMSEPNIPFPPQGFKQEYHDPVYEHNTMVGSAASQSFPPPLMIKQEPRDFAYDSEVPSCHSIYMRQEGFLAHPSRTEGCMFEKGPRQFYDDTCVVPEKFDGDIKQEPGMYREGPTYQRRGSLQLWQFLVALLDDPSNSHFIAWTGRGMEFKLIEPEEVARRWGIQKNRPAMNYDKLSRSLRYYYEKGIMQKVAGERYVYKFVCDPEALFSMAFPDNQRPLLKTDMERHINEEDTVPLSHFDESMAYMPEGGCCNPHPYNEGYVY
Chain of ELF4 (Q99607 whole entry): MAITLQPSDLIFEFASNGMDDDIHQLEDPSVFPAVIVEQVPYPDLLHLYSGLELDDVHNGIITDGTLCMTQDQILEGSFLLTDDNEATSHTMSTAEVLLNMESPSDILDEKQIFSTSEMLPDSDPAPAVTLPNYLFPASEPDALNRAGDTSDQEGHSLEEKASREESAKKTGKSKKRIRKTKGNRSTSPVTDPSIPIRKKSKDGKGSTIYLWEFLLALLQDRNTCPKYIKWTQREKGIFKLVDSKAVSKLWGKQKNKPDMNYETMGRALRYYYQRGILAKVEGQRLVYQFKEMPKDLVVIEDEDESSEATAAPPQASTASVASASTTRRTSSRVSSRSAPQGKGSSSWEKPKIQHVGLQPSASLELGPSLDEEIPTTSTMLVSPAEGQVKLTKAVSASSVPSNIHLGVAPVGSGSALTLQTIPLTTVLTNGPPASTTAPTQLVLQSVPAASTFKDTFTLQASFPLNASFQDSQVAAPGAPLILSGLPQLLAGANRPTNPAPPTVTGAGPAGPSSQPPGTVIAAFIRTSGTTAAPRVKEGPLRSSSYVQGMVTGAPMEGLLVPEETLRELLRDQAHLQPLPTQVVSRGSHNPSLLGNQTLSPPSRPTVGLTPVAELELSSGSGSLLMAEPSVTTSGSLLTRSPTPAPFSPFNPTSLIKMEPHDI

Take TGTCAA: the binding signal in [1] was 1.02 fold enrichment (6-mer frequency, TF over GST control); in assay [2] it was 1.01 fold enrichment (6-mer frequency, TF over GST control); in assay [3], 1.05 fold enrichment (6-mer frequency, TF over GST control); in [4], 1.05 fold enrichment (6-mer frequency, TF over GST control); in assay [5], 1.02 fold enrichment (6-mer frequency, TF over GST control); in [6], 1.08 fold enrichment (6-mer frequency, TF over GST control). In addition, the binding signal was 1.11 fold enrichment (6-mer frequency, TF over GST control) in assay [7]; 1 fold enrichment (6-mer frequency, TF over GST control) in [8]; 1.15 fold enrichment (6-mer frequency, TF over GST control) in assay [9]; 1.06 fold enrichment (6-mer frequency, TF over GST control) in assay [10]; 1.07 fold enrichment (6-mer frequency, TF over GST control) in assay [11]; 1.07 fold enrichment (6-mer frequency, TF over GST control) in assay [12]. The binding signal in assay [13] was 1.03 fold enrichment (6-mer frequency, TF over GST control); in assay [14] it was 1.08 fold enrichment (6-mer frequency, TF over GST control); in assay [15] it was 1.04 fold enrichment (6-mer frequency, TF over GST control).
